Among all 65,000 compounds or so, about 2,100 (3.2%) showed an effect of 50% or more. The median lay at about -52%. This is one part of a sample in which strong results are shown more often than they occur.
system: Plasmodium falciparum; assay: Screen against P. falciparum Asexual Blood Stage (ABS), at 5uM; type: functional, Dd2; settings: tested at 5 uM

SMILES	INHIBITION
Cc1cc(-c2nn(C)c(Cl)c2CN2CC[C@H](CO)[C@@H](O)C2)no1	-69.4%
CC(C)N(C)[C@@H]1CCN(S(C)(=O)=O)[C@H]1Cc1ccccc1	54.9%
COC(=O)c1ccc(CNCc2cn(C)nc2C)cc1	-133%
CC(C(=O)N1CCc2sccc2C1)N1CCC(N2CCCC2)CC1 (configuration not stated)	53%
Cc1ccc(CN(CCN(C)C)Cc2nc3ccccc3[nH]2)s1	61.2%
N#CC1CCCN(c2ncnc3c2CCN(Cc2ccccc2)CC3)C1 (configuration not stated)	-71.7%
COc1cc(CNCc2c(C(C)C)nn(C)c2N(C)C)ccn1	-67.4%
Cc1cc(NCc2ccc(N3CCNC(=O)C3)cc2)nc(C)n1	-39.6%
Cc1cc(N2CCC(Cc3ncccn3)C2)ncn1 (configuration not stated)	-89.6%
CS(=O)(=O)CCNC(=O)Nc1sc2ccccc2c1Cl	-95%
CCN(CC)CCNc1ncc(-c2cc(C)no2)c(-c2ccoc2C)n1	61.9%
CCCN(CCOC)C(=O)c1cc(Cn2c(C)nc3ccccc32)[nH]n1	-11.8%
Cc1cc(N(C)CCN(C)C)n2nc(C)cc2n1	-113%
O=C(Nc1cccc2c1CCCC2)c1cccnc1N1CCCNCC1	53.6%
CN(C)[C@@H]1CCN(S(C)(=O)=O)[C@H]1Cc1ccccc1	19.4%
CCC(=O)c1ccc(Br)cc1NN1c2cc(Br)ccc2C(=O)C1(C)OC (configuration not stated)	43.1%
COc1ccc(-c2csc3c2c(N)nc(=O)n3CC(N)=O)cc1	-61.4%
COCC(=O)N1CCc2ccccc2C12CCNCC2	-52%
CCN(CC)S(=O)(=O)N1C[C@@H](O)[C@H](Oc2cccc(F)c2)C1	-6.79%
O=C(NCCN1CCCC1)c1cc2c(s1)CCN2C(=O)c1ccccc1	-40.6%
Cc1ccc(N2CC[C@H]3O[C@@H](C(=O)N4CCCO4)CC[C@H]32)nn1	-24.1%
CC(C)(C)CN1CCCC12CCN(S(=O)(=O)c1ccccc1)C2 (configuration not stated)	32.5%
Cc1ccc(C(=O)N(C)CCCc2cnn(C)c2)cc1N1CCNC1=O	-86.4%

SMILES	INHIBITION
COc1ccc(CNc2cnn(C)c(=O)c2Cl)cc1	-21.1%
CCc1cc(C(=O)N2Cc3ccccc3OC3(CCOCC3)C2)on1	-33.7%
CCc1c(C)nc2ccccc2c1N1CCC(C(=O)NC)CC1	52.7%
CCc1cnc2c(c1Nc1ccc(C)c(F)c1)c(=O)n(C)c(=O)n2C	41.1%
Cc1cccc(Cn2cc(Br)c(NS(C)(=O)=O)n2)c1	-96.25%
CCC1CCC(NCCN2CCOCC2)CC1 (configuration not stated)	5.69%
COc1cccc(CN2CCCCCC2c2cccc(C)c2)c1O (configuration not stated)	57.5%
CC(C)N1CCO[C@@H]2CN(S(=O)(=O)c3cccs3)CC[C@@H]2C1	52.1%
COc1ccc(CN2C[C@@H]3OCCN(C)[C@@H]3C2)cc1	-42.1%
Cc1ccc(CN(CCCN2CCOCC2)Cc2cnn(C)c2)o1	-2.55%
CCNc1cc2c(nn1)CCN(C(=O)c1ccnc(-n3ccnc3)c1)C2	43.9%
CN(C)C[C@@H]1CN(Cc2ccccc2C#N)C[C@@H]1CO	-47.7%
Cc1cc(NC(=O)c2ccc(CN3CC[C@H](O)C3)cc2)ccc1F	21.2%
OCCCN1CCc2onc(C(c3ccccc3)c3ccccc3)c2C1	49.4%
CN(C)c1ncccc1CNC(=O)N1CCCC1CN1CCCC1 (configuration not stated)	-122%
CN(C)CCN(Cc1ccc(Cl)cc1)C(=O)c1ccncc1	53.1%
c1cn(Cc2ccc(N3CCCN(C4CCCC4)CC3)nc2)cn1	-80%
O=C(NCCCn1ccnc1)NCC(c1ccco1)N1CCCC1 (configuration not stated)	-96.3%
O=S(=O)(NCc1ccccc1)N1CCCN(c2ccncc2)CC1	-0.943%
COC1CCN(CCNC(=O)NC(C)c2cccc(Cl)c2)CC1 (configuration not stated)	23.9%
Cc1cc(C)c2nc(C)c(C(=O)N3CCC(N4CCCC4)CC3)cc2c1	-39.3%
OCC1COCCN(Cc2cc(C3CCCCC3)no2)C1 (configuration not stated)	-122%
Cc1cc(CN(C)C(=O)C(c2ccccc2F)N(C)C)ccn1 (configuration not stated)	-25.2%

SMILES	INHIBITION
OC1(CN2CCCC2)CCCN(Cc2ccc(F)cc2Cl)C1 (configuration not stated)	58.3%
CC1c2ncc(Cn3cccn3)n2CCN1Cc1ccccn1 (configuration not stated)	-88.5%
CC(C)CSCCCNC(=O)C1CCC1	-47.5%
Cc1ccc2[nH]c(CN3CC[C@@H](N4CCN(C)CC4)[C@H](O)C3)c(C)c2c1	-41.6%
c1cc(CN2CCCC3(COCCN(Cc4c[nH]nn4)C3)C2)cs1 (configuration not stated)	27.7%
Cc1nc(N2CCCC2)nc2c1CN(C(C)C)CC2	-36.3%
NCC1CN(c2nc(-c3ccccc3)nc3c2CCNCC3)CCO1 (configuration not stated)	69.5%
Cc1nc(CN2CCCC(N(C)CCCc3ccccc3)C2)no1 (configuration not stated)	-0.463%
COc1cccc(CN2CCC3(CC2)CCN(c2ncc(C)cn2)C3)c1	-73.3%
CSCCCNC(=O)C(c1ccccc1C)N(C)C (configuration not stated)	-35.8%
Fc1ccc(CN2CCCCC2Cn2cncn2)c2ncccc12 (configuration not stated)	65.8%
O=C(CCc1ccccc1)NCC1CCN(Cc2ccsc2)CC1	19.8%
Cc1nc(CN2CCCN(CCOc3ccc(C#N)cc3)CC2)no1	-71.7%
CN(C)CCN1CCO[C@H]2CCN(C(=O)c3cccs3)CC[C@@H]21	-47.1%
CN(Cc1ccco1)C[C@H]1OC[C@@H]2CCN(Cc3ccsc3)C[C@@H]21	67.3%
O=C(NCCNC1CCCC1)c1cccs1	-54.1%
CN1CCN(C2CCN(Cc3nnc(C(C)(C)C)o3)CC2)C1=O	-117%
CC(C)COCCNC1CCN(c2ccccn2)CC1	61.2%
COc1c(CNC2(c3noc(C)n3)CCC2)c(C)nn1C	-55.5%
Brc1cccnc1OC1CCNCC1	35.5%
CN(CC(=O)NCc1cccnc1N1CCCCC1)C(=O)c1cccs1	-48.6%

Source: ChEMBL document CHEMBL4513216, “Probing the Open Global Health Chemical Diversity Library for Multistage-Active Starting Points for Next-Generation Antimalarials” (ACS Infect Dis, 2020)
